Consider 35 compounds from ChEMBL document CHEMBL4513146, “CO-ADD screening of Karazin Kharkiv National University (Ukraine) compounds”.

In general, Inhibition refers to the relative decrease from the control value, in per cent.

Potency and affinity values are given separately.

In one experiment the test system is Staphylococcus aureus. Particulars: Concentration 32 ug.mL-1;; ASSAY_TEST Inhibition of Bacterial Growth; detection method Absorption (OD600); MEDIA CAMHB; plate type 384well; NBS; CORNING #3640; time 18 hr.
Another experiment has as its system Escherichia coli. Particulars: Concentration 32 ug.mL-1;; ASSAY_TEST Inhibition of Bacterial Growth; detection method Absorption (OD600); MEDIA CAMHB; plate type 384well; NBS; CORNING #3640; time 18 hr.

`O=C(Cn1nc2c3cc(-c4ccc(F)cc4)nn3ccn2c1=O)NCc1ccccc1Cl`: the figures for the Inhibition in the experiment with Staphylococcus aureus and in the experiment on Escherichia coli were 7.18% and -0.1%, respectively.
`CCOC(=O)c1ccc(NC(=O)CSc2nnc3c4cc(-c5ccc(OC)cc5)nn4ccn23)cc1`: the Inhibition in the experiment on Staphylococcus aureus worked out at 10.14%; with Escherichia coli, 2.37%.
Turning to `CCOc1ccc(-n2ccn3c(SCC(=O)c4ccc(OC)cc4)nnc3c2=O)cc1`, the Inhibition with Staphylococcus aureus is recorded as 15.17%; with Escherichia coli it was -3.52%.
For the compound `COC(=O)c1sccc1NC(=O)CSc1nc2ccccc2n2c(C)nnc12`, the Inhibition amounted to 17.15% in the experiment with Staphylococcus aureus and 5.14% in the experiment with Escherichia coli.
With `Cc1ccc(NC(=O)Cn2nc3c4c5c(sc4ncn3c2=O)CCCC5)cc1C`, the Inhibition in the experiment on Staphylococcus aureus is reported as 0.13%; in the experiment on Escherichia coli, -5.89%.
For the compound `CC(C)(C)Sc1ccc2nn(CC(=O)N3CCN(c4ccc(F)cc4)CC3)c(=O)n2n1`, the Inhibition with Staphylococcus aureus amounted to 4%; in the experiment with Escherichia coli, 5.62%.
For the compound `CCCCn1c(=O)c2sccc2n2c(=O)n(CC(=O)NC(C)CC)nc12` (stereo not given), the Inhibition in the experiment on Staphylococcus aureus is listed as -5.96%; with Escherichia coli, -9.68%.
For `CC(C)c1ccc(NC(=O)Cn2nc3ccc(SCc4ccc(Cl)cc4)nn3c2=O)cc1`, in that order: 4.11% and -6.33%.
Taken in the same sequence, the figures for `CCOc1ccc(NC(=O)Cn2nc3c(Oc4cccc(OC)c4)nccn3c2=O)cc1` were 13.11% and 1.75%.
With `Cc1cc(NC(=O)Cn2nc3ccc(SC(C)(C)C)nn3c2=O)ccc1Br`, the Inhibition was -0.85% with Staphylococcus aureus and -5.34% in the experiment on Escherichia coli.
As to `Cn1c(=O)c2sccc2n2c(=O)n(CCOc3ccccc3)nc12`, the Inhibition in the experiment with Staphylococcus aureus is recorded as -2.74%; in the experiment on Escherichia coli, -12.23%.
Consider `CC(C)CCn1c(=O)c2ccc(C(=O)NC3CCCCC3)cc2n2c(=S)[nH]nc12`, for which the Inhibition was -4.78% with Staphylococcus aureus and -9.84% with Escherichia coli.
Taken in the same sequence, the figures for `Cc1cccc(C)c1NC(=O)Cn1nc2n(C)c(=O)c3c(c(-c4ccccc4)cn3C)n2c1=O` were 8.81% and 0.54%.
With `CCOc1ccc(-c2nc(CSc3nc4ccccc4n4c(C(C)C)nnc34)c(C)o2)cc1`, the Inhibition is -10.96% with Staphylococcus aureus and -11.72% with Escherichia coli.
As for `O=C(CSc1nnc2c(=O)n(-c3ccc(Br)cc3)ccn12)Nc1cccc(F)c1`, the Inhibition in the experiment on Staphylococcus aureus was 9.13%; with Escherichia coli, -1.52%.
Regarding `O=C(Cn1nc2c(SC3CCCCC3)nccn2c1=O)Nc1ccccc1F`, the figures for the Inhibition with Staphylococcus aureus and with Escherichia coli were 2.83% and -6.05%, respectively.
For `Cc1cc(Br)ccc1NC(=O)Cn1nc2c(Sc3ccccc3)nccn2c1=O`, the Inhibition with Staphylococcus aureus was 4.58%; with Escherichia coli, -5.92%.
Taken in the same sequence, the figures for `Cc1cc(C)cc(Nc2nc(C)cc3nn(CC(=O)Nc4cc(F)ccc4F)c(=O)n23)c1` were 10.55% and 0.49%.
For `COc1ccc(NC(=O)Cn2nc3c(Oc4ccccc4)nccn3c2=O)cc1OC`, in that order: 1.69% and -7.24%.
For `Cc1ccc(-n2ccn3c(=O)n(Cc4ccccc4Cl)nc3c2=O)cc1C`, in that order: 0.51% and -7.32%.
Turning to `Cc1cccc(Sc2nccn3c(=O)n(CC(=O)Nc4ccc(Br)cc4C)nc23)c1`, the Inhibition is 8.48% in the experiment with Staphylococcus aureus and -5.33% in the experiment on Escherichia coli.
Regarding `COc1cccc(-n2ccn3c(SCC(=O)c4cc(C)c(C)cc4C)nnc3c2=O)c1`, the Inhibition in the experiment on Staphylococcus aureus is recorded as 15.67%; with Escherichia coli it was -4.7%.
For `CCc1nnc2c(=O)n(CC(=O)Nc3ccc(C#N)cc3)c3ccccc3n12`, in that order: 12.29% and -5.97%.
Taken in the same sequence, the figures for `COc1cccc(-n2ccn3c(SCC(=O)Nc4cc(Cl)ccc4OC)nnc3c2=O)c1` were 8.75% and -1.77%.
Take `N#Cc1ccc(NC(=O)Cn2nc3c(Oc4ccccc4)nccn3c2=O)cc1`: the Inhibition in the experiment with Staphylococcus aureus is -0.45%; in the experiment on Escherichia coli, -6.5%.
Consider `Cc1ccc(C)c(NC(=O)Cn2nc3ccc(-c4ccccc4)nn3c2=O)c1`, for which the Inhibition is -0.8% with Staphylococcus aureus and -9.05% with Escherichia coli.
On to `CCCCc1ccc(NC(=O)Cn2nc3c(N4CCSCC4)nc4ccccc4n3c2=O)cc1`, for which the Inhibition stood at 10.09% in the experiment with Staphylococcus aureus and 1.07% in the experiment with Escherichia coli.
On to `CC(C)Cn1c(=O)c2ccc(C(=O)NC3CCCC3)cc2n2c(=O)n(CC(=O)NC3CCCCC3)nc12`, for which the Inhibition with Staphylococcus aureus is -0.85%; in the experiment with Escherichia coli, -0.58%.
In the case of `COc1cc(NC(=O)C(C)Sc2nnc3c(=O)n(-c4ccc(F)cc4)ccn23)cc(OC)c1` (stereo not given), the Inhibition in the experiment on Staphylococcus aureus is recorded as 6.77%; with Escherichia coli, -6.93%.
For `Cc1ccc(NC(=O)Cn2c(=O)c3nnc(C(C)C)n3c3ccccc32)c(C)c1`, the values for the Inhibition in the experiment with Staphylococcus aureus and in the experiment on Escherichia coli were 15.48% and 8.06%, respectively.
For `Cc1nnc2c(S(=O)(=O)N(Cc3cccc(F)c3)c3cccc(F)c3)cccn12`, in that order: 18.57% and 0.97%.
Turning to `Cc1ccc(NC(=O)Cn2nc3ccc(SC(C)C)nn3c2=O)c(C)c1`, the values for the Inhibition with Staphylococcus aureus and in the experiment on Escherichia coli were -3.52% and 4.56%, respectively.
For the compound `Cc1ccc(-c2ccc3nn(CC(=O)Nc4ccc(Cl)c(C(F)(F)F)c4)c(=O)n3n2)cc1C`, the Inhibition in the experiment on Staphylococcus aureus is given as -0.53%; with Escherichia coli, -10.28%.
As for `Cc1cc(Br)ccc1NC(=O)Cn1nc2c(SC3CCCCC3)nccn2c1=O`, the Inhibition is 6.25% in the experiment with Staphylococcus aureus and -6.44% with Escherichia coli.
Consider `Cc1ccc(-c2ccc3nn(Cc4c(F)cccc4Cl)c(=O)n3n2)cc1`, for which the Inhibition is listed as 14.3% with Staphylococcus aureus and -0.36% in the experiment with Escherichia coli.
